Hits are enriched below; roughly 8% of the tested compounds scored in any of these assays.
KB-V1 cytotox – KB-V1 MDR subline cytotoxicity; 400,000 tested, 3.4% active; Potency, µM (doses to about 46.1 µM), usual class: cytotoxic; KB-V1 MDR cells viability, CellTiter-Glo, 72 h; also: % is scaled to controls: 0 for no effect and ±100 for the full control effect; nearly all actives have a fitted effect of over 60% in size
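In this primary screen, KB-V1 cells overexpressing P-gp are incubated with library compounds (lowest to highest concentration) for 72 h at 37 degrees C before a luminescent ATP viability read.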
HT1080 IDH1KD tx – HT-1080 IDH1 knockdown cell toxicity (counter line); HT-1080 IDH1 knockdown viability, ATP luminescence, 48 h; Potency, µM (titrated, usually from 46.1 µM), for the others: at the top dose activity, negative = toxicity, most hits filed as cytotoxic; 360,000 tested, 2% active;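 also: 0% = DMSO wells and -100% = cell-free medium wells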
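Using the IDH1-knockdown HT-1080 line run in the same batch and compound series as the NT line, viability after 48 h at 37 °C was determined by CellTiter-Glo luminescence and expressed as % activity.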
MCF10A rereplic – inducers of DNA re-replication in MCF 10A breast cells | AID 624296 | 350,000 tested, 2.9% active | MCF 10A DNA re-replication, Hoechst nuclear intensity, 48 h | Potency, µM (highest dose often 46.1 µM), for inactives: at the highest dose activity, positive = re-replication, most hits filed as activators; also: % of control where 0% means no effect; nearly all actives have a fitted effect of over 50% in size
HT1080NT lethal – kills 2HG-producing HT-1080-NT fibrosarcoma cells; HT-1080-NT fibrosarcoma viability, CellTiter-Glo ATP luminescence, 48 h; Potency, µM (titrated, usually from 46.1 µM), for inactives: at the top dose activity, negative = less viability, most hits filed as cytotoxic; 360,000 tested, 1.6% active;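 also: NT is the 2HG producing partner of a matched IDH1 knockdown line; 0% = DMSO-treated cells and -100% = media-only wells without cells; nearly all actives have a fitted effect of over 55% in size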
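HT-1080-NT fibrosarcoma cells (2HG-overproducing), 750 cells/well in RPMI with 5% FBS, dosed after 2 h and incubated 48 h at 37C. CellTiter-Glo luminescence normalized to DMSO and no-cell wells; concentration-response curves fitted and classed.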
SW480 rereplic – DNA re-replication induction in SW480 cells. SW480 DNA re-replication, Hoechst DNA content imaging, 48 h. Potency, µM (doses to about 46.1 µM), without a hit: at the top dose re-replication activation, usual class: activators. 340,000 tested, 1.8% active; also: % of control where 0% means no effect; nearly all actives have a fitted effect of over 55% in size
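Image-based DNA-content assay: after two days of treatment, nuclei were labelled with the DNA dye Hoechst and imaged, and hits were compounds raising the count of nuclei showing high fluorescence intensity.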
KB-3-1 cytotox – kills parental KB-3-1 adenocarcinoma cells; KB-3-1 viability, CellTiter-Glo ATP luminescence, 72 h; Potency, µM (top dose mostly 46.1 µM), hits mostly cytotoxic; 400,000 tested, 1.4% active; also: % is scaled to controls: 0 for no effect and ±100 for the full control effect; nearly all actives have a fitted effect of over 60% in size
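Luminescent ATP read-out (CellTiter-Glo) measures survival of drug-naive KB-3-1 cells after 72 h compound exposure at 37 °C. Titration series was screened from lowest to highest concentration, with DMSO vehicle plates as background controls.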
* = called active by the depositor. Calls follow the shape of the dose curve; as a rule, active = well fitted curve in the direction sought with a large enough effect; inconclusive = small, poorly fitted or top-dose-only effect, or another doubt; inactive = no such curve, though single readings can be large; an effect the other way counts as inactive or inconclusive. Potency is read from the fitted curve at half-maximal effect.

Results for Cc1c(CCOC(=O)c2ccccc2)sc[n+]1CC(=O)c1ccc(Br)cc1 ?
KB-V1 cytotox: 7.31µM*; HT1080 IDH1KD tx: inconclusive; MCF10A rereplic: 22.9%; HT1080NT lethal: inconclusive; SW480 rereplic: 5.2%; KB-3-1 cytotox: inconclusive

Results for O=C(CC1SC(=Nc2ccccc2)N(Cc2ccccn2)C1=O)Nc1ccc(Br)cc1 (stereo not given) ?
KB-V1 cytotox: inconclusive; HT1080 IDH1KD tx: -19.3%; MCF10A rereplic: 23.1µM*; HT1080NT lethal: -4.4%; SW480 rereplic: 16.4µM*; KB-3-1 cytotox: inactive

Results for CC(=O)Nc1ccc(OCc2cccc([N+](=O)[O-])c2)cc1 ?
KB-V1 cytotox: inactive; HT1080 IDH1KD tx: -0.6%; MCF10A rereplic: 0.0%; HT1080NT lethal: 20.8%; SW480 rereplic: -8.6%; KB-3-1 cytotox: inactive

What do the screens show for `CCOC(=O)c1sc2nc3c(SCC(=O)O)cc(C(=O)c4ccccc4O)cn3c(=O)c2c1C`?
KB-V1 cytotox: inactive; HT1080 IDH1KD tx: 10.7%; MCF10A rereplic: 1.1%; HT1080NT lethal: 9.5%; SW480 rereplic: 16.3%; KB-3-1 cytotox: inactive

How did Cc1ccc(C)c(N2CCN(C(=O)CC3Sc4ccccc4NC3=O)CC2)c1 (stereo not given) do in these assays?
KB-V1 cytotox: 16.4µM*; HT1080 IDH1KD tx: inconclusive; MCF10A rereplic: inconclusive; HT1080NT lethal: inconclusive; SW480 rereplic: 6.0%; KB-3-1 cytotox: inconclusive

Results for Cc1nc(N2CCN(c3ccccc3O)CC2)c2c(-c3ccccc3)csc2n1 ?
KB-V1 cytotox: inactive; HT1080 IDH1KD tx: inconclusive; MCF10A rereplic: 13µM*; HT1080NT lethal: -27.0%; SW480 rereplic: inconclusive; KB-3-1 cytotox: inconclusive

How did CC(C)[C@H](N)C(=O)N[C@H]1CCC2C3CC=C4C[C@@H](O)CC[C@]4(C)C3CC[C@@]21C (stereo not given in full) do in these assays?
KB-V1 cytotox: inactive; HT1080 IDH1KD tx: inconclusive; HT1080NT lethal: 18.4µM*; KB-3-1 cytotox: inactive

How did O=C1CC(SC(=Nc2ccccc2)Nc2ccccc2)C(=O)N1c1ccc(Cl)c(Cl)c1 (stereo not given) do in these assays?
KB-V1 cytotox: 16.4µM*; HT1080 IDH1KD tx: inconclusive; MCF10A rereplic: inconclusive; HT1080NT lethal: inconclusive; SW480 rereplic: inconclusive; KB-3-1 cytotox: inconclusive

Results for O=C(NC(=S)Nc1nc(-c2ccc(Br)cc2)cs1)c1ccco1 ?
KB-V1 cytotox: inconclusive; HT1080 IDH1KD tx: 7.4%; MCF10A rereplic: 46.5%; HT1080NT lethal: 14.4%; SW480 rereplic: -4.5%; KB-3-1 cytotox: inactive

How did COc1ccc(C2c3cc(OC)c(OC)cc3CC(=O)N2c2ccc(C)cc2)cc1 (stereo not given) do in these assays?
KB-V1 cytotox: inactive; KB-3-1 cytotox: inactive

How did CCOc1ncccc1C(=O)N1CCN(c2ccc(C(F)(F)F)cn2)CC1 do in these assays?
KB-V1 cytotox: inconclusive; HT1080 IDH1KD tx: -6.0%; MCF10A rereplic: 13.9%; HT1080NT lethal: 10.8%; SW480 rereplic: -0.1%; KB-3-1 cytotox: inactive

Results for CC(C)c1ccc(NC(=O)COC(=O)/C=C/c2cccc([N+](=O)[O-])c2)cc1 ?
KB-V1 cytotox: inactive; HT1080 IDH1KD tx: -1.9%; MCF10A rereplic: inconclusive; HT1080NT lethal: 4.3%; SW480 rereplic: -4.6%; KB-3-1 cytotox: inactive

How did CCOC(=O)c1sc(NC(=O)c2cc(-c3ccccc3C)nc3ccccc23)c(C#N)c1C do in these assays?
KB-V1 cytotox: inconclusive; HT1080 IDH1KD tx: inconclusive; MCF10A rereplic: 2.59µM*; HT1080NT lethal: inconclusive; SW480 rereplic: 3.5%; KB-3-1 cytotox: 8.2µM*

What do the screens show for `COc1ccccc1-n1cnc(N)c1C(C)=O`?
KB-V1 cytotox: inactive; HT1080 IDH1KD tx: 1.7%; MCF10A rereplic: -9.6%; HT1080NT lethal: 0.7%; SW480 rereplic: 11.2%; KB-3-1 cytotox: inactive

How did COc1ccc(-c2c[n+]3c(n2-c2c(C)n(C)n(-c4ccccc4)c2=O)CCCCC3)cc1 do in these assays?
KB-V1 cytotox: inconclusive; HT1080 IDH1KD tx: 27.6%; MCF10A rereplic: -17.6%; HT1080NT lethal: 6.5%; SW480 rereplic: 4.7%; KB-3-1 cytotox: inactive

Results for COc1ccc(C(C)(O)c2nc(-c3ccccc3)cs2)cc1 (stereo not given) ?
KB-V1 cytotox: inconclusive; HT1080 IDH1KD tx: 16.4µM*; HT1080NT lethal: inconclusive; KB-3-1 cytotox: inconclusive

How did Cn1c(=O)c2cc(NC(=O)Nc3cccnc3)ccc2n1-c1ccc(C(C)(C)C)cc1 do in these assays?
KB-V1 cytotox: inactive; HT1080 IDH1KD tx: inconclusive; HT1080NT lethal: 20.6µM*; KB-3-1 cytotox: inconclusive

How did O=C(Nc1ccc(C(O)(C(F)(F)F)C(F)(F)F)cc1)c1ccc(Cl)c([N+](=O)[O-])c1 do in these assays?
KB-V1 cytotox: inconclusive; HT1080 IDH1KD tx: 23.1µM*; MCF10A rereplic: inconclusive; HT1080NT lethal: inconclusive; SW480 rereplic: 21.6%; KB-3-1 cytotox: inconclusive

How did Cc1cc(C)n(C(C)CC(=O)Nc2ccc(C)c(N(C)C)c2)n1 (stereo not given) do in these assays?
KB-V1 cytotox: inactive; KB-3-1 cytotox: inactive

What do the screens show for `COc1cc(OC)c(OC)cc1/C=C1\CC(C)C/C(=C\c2cc(OC)c(OC)cc2OC)C1=O` (stereo not given)?
KB-V1 cytotox: inactive; HT1080 IDH1KD tx: inconclusive; MCF10A rereplic: 16.4µM*; HT1080NT lethal: inconclusive; SW480 rereplic: inconclusive; KB-3-1 cytotox: inconclusive

What do the screens show for `COc1cc(OC)cc(C(=O)NCc2ccc(-n3cccc3)cc2)c1`?
KB-V1 cytotox: inconclusive; HT1080 IDH1KD tx: inconclusive; MCF10A rereplic: inconclusive; HT1080NT lethal: -18.9%; SW480 rereplic: inconclusive; KB-3-1 cytotox: inconclusive

How did COc1cc(C2Oc3cc(C4Oc5cc(O)cc(O)c5C(=O)C4O)ccc3OC2CO)ccc1O (stereo not given) do in these assays?
KB-V1 cytotox: inactive; HT1080 IDH1KD tx: inconclusive; MCF10A rereplic: 25.9µM*; HT1080NT lethal: -1.5%; SW480 rereplic: 16.8%; KB-3-1 cytotox: inactive

Results for COc1ccccc1N1CCN(C(=O)c2ccccc2SCC(=O)NCc2ccco2)CC1 ?
KB-V1 cytotox: inconclusive; HT1080 IDH1KD tx: 2.5%; MCF10A rereplic: 10.5%; HT1080NT lethal: 0.8%; SW480 rereplic: 0.2%; KB-3-1 cytotox: inactive

How did CCc1cccc(C)c1NC(=O)COCc1cc(-c2ccc3c(c2)OCO3)on1 do in these assays?
KB-V1 cytotox: inactive; KB-3-1 cytotox: inconclusive

What do the screens show for `O=C(N1CCN(c2ccccn2)CC1)N1c2ccccc2Sc2ccccc21`?
KB-V1 cytotox: 1.84µM*; HT1080 IDH1KD tx: 0.891µM*; MCF10A rereplic: inconclusive; HT1080NT lethal: 0.891µM*; SW480 rereplic: 0.651µM*; KB-3-1 cytotox: 0.581µM*

How did CS(=O)(=O)Nc1cccc(NC(=O)C2Cc3c(-c4ccccc4)ccnc3O2)c1 (stereo not given) do in these assays?
KB-V1 cytotox: inactive; HT1080 IDH1KD tx: inconclusive; HT1080NT lethal: 2.31µM*; KB-3-1 cytotox: 16.4µM*
